CYP2C9 act: activators of human CYP2C9; activation factor at 5 µM; P11712; hit rate 1.4% among 96,000; recombinant CYP2C9, luciferin-H conversion, luminescence; stronger effect = higher value; factor 1 = untreated enzyme, 0 = blocked;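 active = activation factor of 2 or more for CYP2C9 at a 5 µM dose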;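 note: 0 = sulfaphenazole-blocked wells and 1 = vehicle-only wells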
CYP2C19 inh: inhibitors of human CYP2C19. inhibition, % at 5 µM. hit rate 21% among 96,000. CYP2C19 Supersomes, luciferin-H EGE luminescence, 30 min. P33261;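 active = CYP2C19 inhibition above a set limit at 5 µM in the primary screen, cut at about 50% in these data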;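 note: plate controls were negative control wells for no effect and 2.5 mM tranylcypromine positive control for full effect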
Target sequence (P33261 whole entry, looked up): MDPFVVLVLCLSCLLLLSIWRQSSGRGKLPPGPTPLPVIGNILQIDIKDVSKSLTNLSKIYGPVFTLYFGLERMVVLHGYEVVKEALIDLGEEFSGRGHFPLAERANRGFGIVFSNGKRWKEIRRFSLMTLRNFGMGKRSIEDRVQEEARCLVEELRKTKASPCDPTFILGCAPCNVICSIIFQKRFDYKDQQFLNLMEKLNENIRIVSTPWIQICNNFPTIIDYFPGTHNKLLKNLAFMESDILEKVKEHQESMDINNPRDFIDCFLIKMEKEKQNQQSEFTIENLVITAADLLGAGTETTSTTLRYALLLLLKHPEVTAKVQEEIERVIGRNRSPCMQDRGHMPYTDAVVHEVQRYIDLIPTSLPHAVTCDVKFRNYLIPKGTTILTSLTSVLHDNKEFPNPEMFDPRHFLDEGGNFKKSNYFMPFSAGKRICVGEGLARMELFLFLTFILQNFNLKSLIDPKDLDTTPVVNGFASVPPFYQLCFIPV
CYP2C19 activ: cytochrome P450 2C19 (human) activation | recombinant CYP2C19, luciferin-H EGE luminescence; stronger effect = higher value; 0 = fully inhibited enzyme, 1 = untreated enzyme | activation factor at 5 µM | AID 1025 | 96,000 tested, under 10 active;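 active = activation factor of at least 2 at 5 µM in the primary screen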;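 note: 0 = wells with 2.5 mM tranylcypromine and 1 = vehicle-only wells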
Cav32 inh: inhibitors of human Cav3.2 T-type calcium channel; O95180; Cav3.2-expressing cells, Fluo-4 calcium fluorescence FDSS; stronger effect = lower value; B-score at 10 µM; hit rate 4% among 100,000;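 active = single-dose well whose peak fluorescence ratio is a statistical outlier from its plate by either plate-standardised score or position-corrected B-score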
CYP2C9 inh: blocks human cytochrome P450 2C9; P11712; hit rate 20% among 96,000; CYP2C9 Supersomes, luciferin-H conversion, luminescence; AID 777; inhibition, % at 5 µM;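 active = blocking of liver enzyme CYP2C9 beyond about 50% at 5 µM, limit read from the data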
The depositor's hits bear a star; / = no result shown. An excerpt weighted towards active compounds, which were near 27% of everything screened.

SMILES	CYP2C9 act	CYP2C19 inh	CYP2C19 activ	Cav32 inh	CYP2C9 inh
O=C(Nc1ccncc1)c1cn(-c2ccccc2)nc1-c1cccs1	0.1	93.6*	0.1	/	92.8*
CCOC(=O)CSc1nc2ccc(N)cc2s1	0.8	45.8	0.5	0.0477	19.2
O=C(c1cc(C2CC2)on1)N1CCN(C(c2ccccc2)c2ccccc2)CC1	0.8	-4.5	1	-0.23	16.0
COc1ccc(CNC(=O)c2cc(C3CC3)on2)cc1	0.8	81.4*	0.2	-0.803	21.0
C=CCNc1cc(C(F)(F)F)nc(-c2ccccn2)n1	0.9	-3.3	1	-0.0331	10.3
COc1ccccc1NC(=O)N1CCc2[nH]c3ccc(Cl)cc3c2C1	1.6	30.4	0.7	-5.12*	-60.3
C=CCOc1cccc(C2c3c(oc4ccccc4c3=O)C(=O)N2c2ccccn2)c1 (stereo not drawn)	0.6	37.5	0.6	0.235	37.6
CS(=O)(=O)Nc1ccccc1C(=O)O	0.9	7.3	0.9	0.396	14.2
O=C(NC(=S)NNC(=O)c1ccccc1[N+](=O)[O-])c1ccccc1	/	/	/	-8.42*	/
O=C(NCc1cccs1)C1CC(=O)N(c2ccc(F)cc2)C1 (stereo not drawn)	1.5	58.8*	0.4	1.02	-49.6
Cc1cc(C)nc(N(C#N)CN2C(=O)c3ccccc3S2(=O)=O)n1	1.7	23.5	0.8	-0.0633	-70.1
O=C(O)c1ccc(S(=O)(=O)NC2CCCCC2)cc1	1.2	-11.3	1.1	-1.02	-15.3
O=C(COC(=O)Cc1ccc(S(=O)(=O)N2CCOCC2)s1)NCc1ccc(Cl)cc1	0.1	73.3*	0.3	0.827	86.2*
CCCCc1[nH]nc2c1C1(C(=O)N(CC)c3ccccc31)C(C#N)=C(N)O2 (stereo not drawn)	1.1	-2.7	1	1.86	-10.2
CS(=O)(=O)N1CCc2cc(S(=O)(=O)Nc3ccc4oc5c(c4c3)CCCC5)ccc21	0.1	96.2*	0	-1.37	92.9*
Cc1cc(C)n(CC(=O)n2c(C)c(C)c3ccccc32)n1	/	/	/	-0.0573	/
Cn1c(=O)cc(N)n(Cc2ccccc2)c1=O	/	/	/	1.58	/
Cn1cc(SCC(=O)N2CCN(c3ccccc3)CC2)c2ccccc21	1	98.8*	0	/	3.9
Cc1ccc(CCNC(=O)C2CCCN(S(=O)(=O)c3c(C)nn(C)c3C)C2)cc1 (stereo not drawn)	0.5	38.8	0.6	-0.148	48.2
CCCC(=O)Nc1nc2ccc(OC)cc2s1	1.1	-0.4	1	0.826	-5.9
Cc1cc(NC(=O)c2noc3c2CCCC3)nn1Cc1ccc(Cl)cc1	0.9	6.3	0.9	-4.8*	10.8
Cc1cc(C)n(C(=O)c2ccc(S(=O)(=O)NCC3CCCO3)cc2)n1 (stereo not drawn)	0.4	32.9	0.7	0.00131	58.5*
CC(C)NC(=O)NC(=O)CSc1nncn1C	1	-7.5	1.1	-0.876	-3.6
CCNC(=S)NNC(=O)c1cc(-c2cccc(OCC)c2)nc2ccccc12	0.2	37.6	0.6	-1.55	84.1*
COc1ccc2c(c1)CCc1sc(NC(=O)c3ccco3)nc1-2	0	93.9*	0.1	-0.875	98.8*
SMILES	CYP2C9 act	CYP2C19 inh	CYP2C19 activ	Cav32 inh	CYP2C9 inh
O=C(Nc1ccccc1)c1cccnc1N1CCOCC1	1.2	13.7	0.9	/	-21.5
COC(=O)C1=C(C(=O)OC)[C@@H]2N(C)c3ccccc3[C@@]23C[C@@H](CO)N=C3N1	/	/	/	0.75	/
COCCCn1[nH]c2c3c(ccc2c1=O)C(=O)c1ccccc1C3=O	0.4	5.0	0.9	1.17	63.6*
COc1ccc(OCCSc2nnc(C)n2-c2ccccc2)cc1	/	/	/	0.257	/
COCCCNC(=O)CN(c1cccc(Cl)c1)S(C)(=O)=O	1.3	13.9	0.9	/	-28.0
CN(Cc1ccccc1)c1oc(COc2ccccc2F)nc1C#N	0	99.9*	0	-4.53*	98.7*
COCCCn1c(Cc2csc(Nc3ccc(F)cc3)n2)nnc1SCC(N)=O	0.8	1.0	1	-2.49	21.2
Cc1cc(C)n(-c2nc(SCC(=O)Nc3nccs3)c3c4c(sc3n2)COC(C)(C)C4)n1	0.2	37.8	0.6	/	76.8*
Cc1ccc2[nH]c(=O)c(CN(Cc3ccccc3Cl)C(=O)N3CCOCC3)cc2c1	0.3	82.4*	0.2	-1.55	71.7*
COc1ccccc1N1CCN(C/C(O)=C(\C#N)c2nc(-c3ccccc3)cs2)CC1	0.5	18.7	0.8	-0.982	45.7
Fc1cccc(-c2cc3nc4c(c(N5CCOCC5)n3n2)CCCC4)c1	0.1	62.9*	0.4	0.186	93.5*
CCC(=O)Nc1cc(C(=O)OC(C(=O)c2ccc(C)c(C)c2)c2ccccc2)ccc1C (stereo not drawn)	0.4	39.5	0.6	-3.78	57.6*
CCOC(=O)c1ccc(NC2c3ccccc3C(=O)N2c2cccnc2)cc1 (stereo not drawn)	0.2	88.1*	0.1	-2.07	75.2*
N#Cc1c(-c2ccccc2)nc2n(-c3ccccc3)nc(C(=O)Nc3ccccc3)n2c1=O	0.6	20.5	0.8	-1.1	41.3
Cn1cc(SCC(=O)O)c2ccccc21	1	3.1	1	-0.245	3.0
CCOc1ccc(S(=O)(=O)N(C)C)cc1-c1nc2c(C(C)(C)C)nn(C)c2c(=O)[nH]1	0.8	-6.3	1.1	-0.336	20.1
O=C1C(=O)N(Cc2cccnc2)C(c2ccccn2)/C1=C(/O)c1ccc(F)cc1 (stereo not drawn)	0.3	-7.2	1.1	-0.0506	71.0*
c1coc(CN=C2NC(=NCc3ccco3)c3ccccc32)c1	0.6	55.2*	0.4	-0.197	39.7
CCOC(=O)Cn1c(=O)oc2cc(S(=O)(=O)NCCc3ccc(OCC)c(OCC)c3)ccc21	0.4	43.4	0.6	0.564	56.5*
CCc1ccc2[nH]c(=O)c(CN(Cc3ccc4c(c3)OCO4)Cc3nnnn3C3CCCC3)cc2c1	0.4	30.4	0.7	-2.93	60.5*
Cc1ccc(-c2cc(C(=O)N3CCN(C(=O)c4ccco4)CC3)no2)cc1	0.5	78.5*	0.2	-0.532	53.6*
O=c1c2ccccc2nnn1CSc1nnc(-c2cccs2)n1Cc1ccccc1	0.6	23.0	0.8	-0.112	42.7
CCOc1ccc(OCC)c(NC(=O)Nc2ccc3c(c2)N(C)C(=O)CS3)c1	0.6	58.1*	0.4	0.522	36.9
CCN1C(=O)CC(N2CCN(CC(=O)NC(C)C)CC2)C1=O (stereo not drawn)	0.9	-7.6	1.1	0.28	8.9
COc1ccc2cc(CN(Cc3ccco3)Cc3nnnn3C3CCCCC3)c(=O)[nH]c2c1	0.1	84.0*	0.2	-1.36	87.2*
Cn1cccc1Cc1nnc(SCC(=O)Nc2ccc(F)cc2)n1-c1ccc(F)cc1	0.7	10.3	0.9	-4.19*	28.4
Cc1c(OCc2nn[nH]n2)ccc2c3c(c(=O)oc12)CCC(C)C3 (stereo not drawn)	0	84.8*	0.2	-1.52	98.1*
